Screening data as filed in PubChem BioAssay.
ELG1 genotoxic: induces genotoxicity in HEK293T cells with luciferase-tagged ELG1. Potency, µM (titrated, usually from 46 µM), for inactives: at the top dose activity change, positive = activation, usual class: activators. HEK293T ELG1-luciferase reporter, luminescence, 16 h. 1.3% of 330,000 active. AID 504466; also: % of control where 0% means no effect; nearly all actives have a fitted effect of over 60% in size
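DMSO vehicle served as control against compound-treated ELG1-luciferase HEK293T cells; exposure lasted 16 hr at 37 °C and 5% CO2, followed by ONE-Glo luminescence detection after 30 min.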
NPC1 prom act: activators of NPC1 promoter. Huh7 NPC1 promoter luciferase reporter, 24 h. 2.4% of 320,000 active. Potency, µM (highest dose often 9.22 µM), for inactives: at the top dose activation, most hits filed as activators; also: % of control where 0% means no effect; nearly all actives have a fitted effect of over 60% in size
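Stably transfected Huh7 (NPC1 promoter→luciferase), 1500 cells/well in Opti-MEM + 10% FBS, 2 h settle, then compound 24 h at 37 °C. Luminescence after 10 min with Amplite reagent.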
FLuc modulator: firefly luciferase modulation, counter-screen for miR-21 project; P08659; Potency, µM (series often up to 57.5 µM), without a hit: at the top dose activity change, negative = inhibition, most hits filed as inhibitors; purified FLuc, Km substrates, luminescence inhibition; 6.9% of 360,000 active;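 also: plate controls were vehicle for no effect and reference inhibitor for full effect; nearly all actives have a fitted effect of over 55% in size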
Target sequence (P08659 whole entry, looked up): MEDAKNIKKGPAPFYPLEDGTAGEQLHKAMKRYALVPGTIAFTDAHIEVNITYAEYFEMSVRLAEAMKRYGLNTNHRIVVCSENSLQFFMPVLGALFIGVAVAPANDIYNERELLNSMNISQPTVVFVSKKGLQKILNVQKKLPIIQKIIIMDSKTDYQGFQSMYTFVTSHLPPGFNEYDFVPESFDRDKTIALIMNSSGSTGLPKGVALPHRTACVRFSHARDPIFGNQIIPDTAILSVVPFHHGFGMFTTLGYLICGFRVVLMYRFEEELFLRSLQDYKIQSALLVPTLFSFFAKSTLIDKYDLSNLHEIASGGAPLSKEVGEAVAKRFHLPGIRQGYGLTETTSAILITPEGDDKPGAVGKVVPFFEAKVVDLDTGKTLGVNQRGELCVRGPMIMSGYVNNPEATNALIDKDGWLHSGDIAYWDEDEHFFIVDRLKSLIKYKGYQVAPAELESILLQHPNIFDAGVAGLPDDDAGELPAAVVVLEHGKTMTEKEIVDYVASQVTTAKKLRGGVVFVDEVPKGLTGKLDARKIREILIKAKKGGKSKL
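Purified P. pyralis luciferase (10nM final) with 10uM D-luciferin and 10uM ATP (Km levels) in 50mM Tris acetate pH 7.5, 10mM Mg acetate, 0.01% Tween-20, 0.05% BSA; qHTS 6-point titration, ~60 µM downward; luminescence read.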
ELG1 DNA repair: blocks ELG1-dependent DNA repair in HEK293T cells | 2.3% of 330,000 active | Potency, µM (highest dose often 46.1 µM), without a hit: top-dose activity change, negative = inhibition, actives largely listed as inhibitors | HEK293T ELG1-luciferase reporter, luminescence, 16 h; DNA damage induced by 5-fluorouridine | AID 504467; also: % is scaled to controls: 0 for no effect and ±100 for the full control effect; nearly all actives have a fitted effect of over 55% in size
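Reporter activity after DNA damage by 5-fluorouridine is monitored. Compound-treated cells incubate 16 hr at 37 °C, then ONE-Glo is added for 30 min before luminescence reading.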
SMN2 splice up: SMN2 splice variant enhancement | 2.8% of 210,000 active | AID 1458 | HEK293 SMN2-luciferase splicing reporter, luminescence, 30-36 h | Potency, µM (top dose mostly 46.1 µM), without a hit: at the highest dose activity change, positive = activation, most hits filed as activators; also: % of control where 0% means no effect; nearly all actives have a fitted effect of over 55% in size
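HEK293 cells carry an SMN2 minigene-luciferase reporter in which exon 7 inclusion puts luciferase in frame. Cells were seeded at 2000 cells/well, attached for 10-12 hours, then exposed to compounds for 30-36 hours at 37C before ONE-Glo luminescence.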
Rab9 prom act: activators of Rab9 promoter; Huh7 Rab9 promoter-luciferase reporter, luminescence, 24 h; Potency, µM (titrated, usually from 9.22 µM), for inactives: at the top dose activation, negative = inhibition, usual class: activators; 2.8% of 320,000 active; AID 485297; also: % of control where 0% means no effect; nearly all actives have a fitted effect of over 60% in size
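Luminescence read-out: Huh7 cells stably expressing Rab9-luciferase, treated 24 h with compound at 37 °C, then lysed with luciferase reagent for 10 min at ambient before reading.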
* hit, by the source's call; ? = inconclusive; . = no result shown. Rows were chosen to be rich in hits. Some 9.3% of all compounds tested hit in one or more screens of this group. Calls follow the shape of the dose curve; as a rule, active = well fitted curve in the direction sought with a large enough effect; inconclusive = small, poorly fitted or top-dose-only effect, or another doubt; inactive = no such curve, though single readings can be large; an effect the other way counts as inactive or inconclusive. Potency is read from the fitted curve at half-maximal effect.

SMILES	ELG1 genotoxic	NPC1 prom act	FLuc modulator	ELG1 DNA repair	SMN2 splice up	Rab9 prom act
Cc1cc2nc(-c3ccc(SCC(=O)N4CCOCC4)nc3)[nH]c2cc1C	2%	?	0.67µM*	?	?	3.5µM*
Cc1ccc(S(=O)(=O)Nc2nc3ccc(N)cc3s2)cc1	0%	0%	3%	-5%	.	-1%
CN(C)C(=O)CSc1nnc2sc3ccccc3n12	6%	2%	-19%	?	17%	6%
C/C(=N\N1CCN(Cc2ccc(Cl)cc2)CC1)c1ccc([N+](=O)[O-])cc1	-5%	-4%	0%	16µM*	.	-19%
O=C(CCN1C(=O)/C(=C/c2ccc(Cl)cc2)SC1=S)Nc1cccnc1	-2%	3%	-1%	7%	.	-6%
CCn1c(=O)c2cc(C(=O)Nc3ccc(OC)cc3OC)sc2c2ccccc21	12%	-9%	0%	?	.	-5%
Clc1cc2nc3ccccn3c2cc1Cl	?	?	?	8%	14%	?
O=C(CN1C(=O)NC2(CCc3ccccc32)C1=O)Nc1cc(C(F)(F)F)ccc1N1CCOCC1 (stereo unspecified)	0%	-3%	0%	4%	5%	-3%
Cc1c(NC(=O)c2cccs2)cccc1-c1nc2cc(Cl)ccc2o1	.	.	5.4µM*	.	.	.
Cc1ccc2nc3c(cc2c1)c(NS(=O)(=O)c1ccccc1)nn3CC(C)C	0%	0%	-7%	1%	-6%	-13%
COc1cccc(NC(=O)c2cc3ccccc3o/c2=N\O)c1	0.41µM*	0.79µM*	0.54µM*	?	.	0.71µM*
COc1ccc(C(C)(C)C)cc1NC(=O)CCn1[nH]c(=O)ccc1=O	-2%	.	.	17%	.	.
COc1ccc2oc(C(=O)NC(C)(C)C)c(C)c2c1	?	?	15µM*	?	13µM*	4µM*
Cc1ccc(Nc2nc(N)nc(CCl)n2)cc1	17%	-49%	1.9µM*	-23%	.	-49%
CC(=O)NCCOc1ccc2oc3ccccc3c2c1	.	.	17µM*	.	5%	.
Cc1ccc(NC(=O)c2ccc(Cl)c(NC(=O)c3cccs3)c2)cc1	3%	22%	11µM*	?	.	9%
COc1ccc2nc(NC(=O)C3CCCN3S(=O)(=O)c3ccc(C)cc3)sc2c1 (stereo unspecified)	-12%	7%	-16%	23µM*	-13%	7%
C/C(=N/NC(=O)CNC(=O)C1COc2ccccc2O1)c1cccc(O)c1 (stereo unspecified)	-3%	-1%	-11%	11%	-12%	3%
N/C(=N\OC(=O)c1ccc(F)cc1)c1cccc([N+](=O)[O-])c1	?	?	0.24µM*	?	.	?
CC(Oc1ccccc1)C(=O)OCC(=O)N1CC(=O)Nc2ccccc21 (stereo unspecified)	0%	-5%	-1%	-6%	5%	-2%
CC(C)(C)c1ccc(C(=O)Nc2ccc(Cl)cc2)cc1	?	2.8µM*	?	?	3.5µM*	1.4µM*
O=C1C=CC(=C(c2ccc(O)cc2)c2ccc(O)cc2)C=C1	-10%	-35%	.	13µM*	-76%	-39%
CCNC(=S)Nc1ccc(NC(=O)c2ccccc2O)cc1	0%	15%	12µM*	-6%	.	-1%
O=C(CCNS(=O)(=O)c1cccs1)N1CCN(c2cccc(Cl)c2)CC1	-13%	-1%	3%	2%	.	-1%
C(=N\Nc1nncn1/N=C/c1ccco1)/c1ccco1	0%	-5%	5%	-5%	.	2%
SMILES	ELG1 genotoxic	NPC1 prom act	FLuc modulator	ELG1 DNA repair	SMN2 splice up	Rab9 prom act
O=C(CSc1nnc(NC(=O)c2ccco2)s1)NCc1ccc2c(c1)OCO2	-2%	-5%	?	5%	10%	-8%
CC(CCl)OC(C)CCl (stereo unspecified)	0%	-1%	3%	16%	-1%	4%
Cc1ccc(C(=O)Nc2ccc(Oc3ccc(C(=O)O)c(C(=O)O)c3)cc2)cc1C	1%	-1%	6µM*	5%	0%	-9%
Cc1ccc2nc(-c3ccc(C)o3)c(Nc3ccc4c(c3)OCCO4)n2c1	.	.	21µM*	.	8.9µM*	.
COc1ccc(Br)cc1CNC(=O)c1ccc2c(c1)nc1n2CCC(C)C1 (stereo unspecified)	.	.	-4%	.	.	.
COc1ccc(CCNC(=O)c2nc(-c3cccs3)no2)cc1OC	-5%	-6%	-2%	9.2µM*	-42%	-2%
Cc1nn(Cc2ccc(Cl)cc2)c(C)c1NC(=O)c1cc(-c2ccc3c(c2)OCO3)on1	-10%	-5%	1%	18µM*	-54%	-6%
Cc1ccc(C=Nc2ccccc2C(N)=O)o1	?	?	27µM*	?	11µM*	3.5µM*
COc1ccc2ccccc2c1/C=N/NC(=O)c1ccccc1F	0%	2%	21µM*	6%	.	-2%
Cc1cc(S(=O)(=O)Nc2ccc3c(c2)n(C)c(=O)n3C)ccc1F	?	-5%	2%	16%	-35%	-5%
CN(CC(=O)N1CCCCCC1)S(=O)(=O)c1ccccc1	?	3.2µM*	?	?	.	?
CC(=O)NC1(c2ccccc2)CCN(Cc2nnnn2C(C)(C)C)CC1	1%	-4%	3%	-1%	21%	6%
O=C(NCc1cccc(Cl)c1)c1cc(COc2ccc3ncccc3c2)on1	-10%	-17%	-15%	?	.	-33%
COc1cc(C#N)ccc1OC(=O)Cc1cc(OC)c(OC)c(OC)c1	1%	-4%	-1%	1%	.	-4%
Cc1cc(C(=O)CSc2n[nH]c(-c3ccccc3F)n2)c(C)n1Cc1cccs1	-5%	0%	17µM*	4%	-8%	-5%
C=C(C)Cn1c(Sc2nc3ccccc3[nH]2)nc2c1c(=O)[nH]c(=O)n2C	-7%	6%	-2%	26µM*	4%	6%
O=C(Cc1ccccc1)Nc1nnc(-c2cccs2)s1	?	?	-1%	?	?	?
COCC(=O)Nc1nnc(-c2cccs2)s1	?	10%	?	?	10%	23%
O=C(c1cc2cc([N+](=O)[O-])ccc2oc1=O)N1CCOCC1	-3%	-32%	2.4µM*	?	.	-33%
CC(=O)c1cccc(N/C=C\C(=O)c2ccc(C)cc2)c1	2.6µM*	0.79µM*	0.3µM*	?	6.3µM*	0.79µM*
COc1cc2cc(C(=O)N3CCOCC3)cc(-c3ccc(C)cc3)c2cc1OC	-7%	-3%	-1%	15µM*	.	4%
CCOc1cccc(NC(=O)/C(C#N)=C\c2cn(CC(=O)O)c3ccccc23)c1	-2%	-1%	?	-4%	.	0%
